Where “and” joins values, the source holds several entries; their conditions need not be identical. Equal entries are not always repeated. Results filed as inconclusive are left out. Calls of active or inactive are those of the source. Unless noted, the call rests on the fitted dose curve; in most records, active means well fitted curve in the direction sought with a large enough effect in the repeat runs; inconclusive means weak or mixed curves; inactive means no such curve, though single readings can be large; an effect the other way counts as inactive or inconclusive.
Legend:
[1] = qHTS assay to identify small molecule antagonists of the thyroid receptor (TR) signaling pathway - cell viability counter screen (AID 743064); further: nearly all actives have a fitted effect of over 50% in size; further: potency means the concentration at half of the fitted maximal effect
Summary of the method: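 Viability of T3-stimulated (1 nM final) GH3.TRE-Luc cells is measured by CellTiter-Fluor fluorescence after 23.5 h compound exposure at 37 °C plus 30 min reagent incubation.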

[2] = target: Estrogen receptor (Homo sapiens) (UniProt P03372); experiment: qHTS assay to identify small molecule agonists of the estrogen receptor alpha (ER-alpha) signaling pathway (AID 743075; calls by dose curve)
Estrogen receptor (Homo sapiens), sequence (P03372 whole entry, looked up): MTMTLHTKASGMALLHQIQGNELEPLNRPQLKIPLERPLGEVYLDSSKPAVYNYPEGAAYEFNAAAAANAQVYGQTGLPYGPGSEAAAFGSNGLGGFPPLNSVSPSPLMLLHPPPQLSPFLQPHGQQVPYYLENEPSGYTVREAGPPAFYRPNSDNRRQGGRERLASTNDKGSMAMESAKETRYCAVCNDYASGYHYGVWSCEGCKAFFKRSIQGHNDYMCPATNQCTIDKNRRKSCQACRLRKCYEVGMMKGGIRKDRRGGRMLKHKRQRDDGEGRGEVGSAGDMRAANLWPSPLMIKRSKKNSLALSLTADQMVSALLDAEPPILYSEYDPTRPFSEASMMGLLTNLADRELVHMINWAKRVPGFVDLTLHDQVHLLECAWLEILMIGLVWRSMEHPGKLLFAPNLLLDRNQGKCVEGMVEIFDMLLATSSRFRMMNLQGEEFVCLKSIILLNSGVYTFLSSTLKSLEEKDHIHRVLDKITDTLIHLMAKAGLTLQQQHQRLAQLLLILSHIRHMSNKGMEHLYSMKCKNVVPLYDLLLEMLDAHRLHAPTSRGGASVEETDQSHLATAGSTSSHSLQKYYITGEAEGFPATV

[3] = target: Estrogen receptor (Homo sapiens) (UniProt P03372); experiment: qHTS assay to identify small molecule agonists of the estrogen receptor alpha (ER-alpha) signaling pathway using the BG1 cell line (AID 743079); further: nearly all actives have a fitted effect of over 20% in size
[4] = qHTS assay to identify small molecule antagonists of the estrogen receptor alpha (ER-alpha) signaling pathway using the BG1 cell line (AID 743080; calls by dose curve;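 further: BG1 cells stimulated with 17beta-estradiol alongside compound; series mostly up to about 70 µM; nearly all actives have a fitted effect of over 25% in size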)
Summary of the method: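 Endogenous full-length ER-alpha in BG1-Luc-4E2 cells drives a stably integrated 4×ERE luciferase gene; compounds were tested against 17beta-estradiol over 21.5 h, with luminescence and multiplexed viability fluorescence recorded.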

[5] = qHTS assay to identify small molecule antagonists of the estrogen receptor alpha (ER-alpha) signaling pathway using the BG1 cell line - cell viability counter screen (AID 743081);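 further: compound given together with 17beta-estradiol as the ER stimulus; series mostly up to about 70 µM; nearly all actives have a fitted effect of over 45% in size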
[6] = target: Estrogen receptor (Homo sapiens) (UniProt P03372); experiment: qHTS assay to identify small molecule antagonists of the estrogen receptor alpha (ER-alpha) signaling pathway (AID 743069; active means well fitted curve in the direction sought with a large enough effect in the signal ratio in the repeat runs, not every such curve was filed as active; the % refers to the signal ratio)
Summary of the method: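 Screening used a UAS-driven beta-lactamase reporter integrated into HEK293 cells expressing ER-alpha, stimulated with 17beta-estradiol alongside test compounds over 18 hr at 37C; signal came from LiveBLAzer B/G FRET fluorescence.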

Aromatase (Homo sapiens) = Aromatase (Homo sapiens) (UniProt P11511); experiment: qHTS assay to identify aromatase inhibitors (AID 743083); further: nearly all actives have a fitted effect of over 55% in size; further: potency means the concentration at half of the fitted maximal effect
Aromatase (Homo sapiens), sequence (P11511 whole entry, looked up): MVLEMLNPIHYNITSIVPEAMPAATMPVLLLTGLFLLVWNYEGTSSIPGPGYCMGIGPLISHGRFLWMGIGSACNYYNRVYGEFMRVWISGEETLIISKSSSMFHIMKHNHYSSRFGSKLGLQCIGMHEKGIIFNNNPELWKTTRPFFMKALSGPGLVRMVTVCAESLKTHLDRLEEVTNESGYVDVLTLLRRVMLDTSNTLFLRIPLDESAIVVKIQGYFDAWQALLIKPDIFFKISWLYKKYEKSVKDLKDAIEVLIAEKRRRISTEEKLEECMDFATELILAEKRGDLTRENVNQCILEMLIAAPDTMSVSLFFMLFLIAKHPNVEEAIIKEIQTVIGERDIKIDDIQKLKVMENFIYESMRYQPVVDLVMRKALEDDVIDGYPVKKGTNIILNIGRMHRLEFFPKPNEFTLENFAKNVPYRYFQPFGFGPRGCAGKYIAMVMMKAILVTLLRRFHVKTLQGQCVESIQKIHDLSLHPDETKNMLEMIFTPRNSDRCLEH

[7] = qHTS assay to identify small molecule antagonists of the estrogen receptor alpha (ER-alpha) signaling pathway - cell viability counter screen (AID 743074; calls by dose curve; further: nearly all actives have a fitted effect of over 45% in size)
[8] = qHTS assay to identify small molecule antagonists of the thyroid receptor (TR) signaling pathway (AID 743065); further: nearly all actives have a fitted effect of over 55% in size; further: potency means the concentration at half of the fitted maximal effect
Summary of the method: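 GH3.TRE-Luc rat pituitary cells carrying two TR response elements driving luciferase were plated for 4 h, given compound plus 1 nM T3 (final), and incubated 23.5 h at 37 C. ONE-Glo luminescence measured reporter inhibition; CellTiter-Fluor fluorescence tracked cytotoxicity.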

[9] = test system: thyroid hormone receptor (rat, GH3 cells); experiment: qHTS assay to identify small molecule agonists of the thyroid receptor (TR) signaling pathway (AID 743066; calls by dose curve)

Measured: Potency

N#Cc1ccc(C2CCCc3cncn32)cc1 (stereo unspecified)
inactive: [1] | [2] | [3] | [4] | [5]

CC(=O)OCC(=O)[C@@]1(O)CC[C@H]2[C@@H]3CCC4=CC(=O)CC[C@]4(C)[C@H]3C(=O)C[C@@]21C
inactive: [6] | [2] | [3] | [5] | Aromatase (Homo sapiens)

CCn1nc(C(=O)O)c(=O)c2cc3c(cc21)OCO3
not listed: [1] | [8] | [9]
inactive: all other assays above

C[C@](N)(Cc1ccc(O)cc1)C(=O)O
inactive: [6] | [7] | [2] | [3] | [5] | Aromatase (Homo sapiens)

NC(=O)COCCN1CCN(C(c2ccccc2)c2ccc(Cl)cc2)CC1 (stereo unspecified)
active: [1] 23.7 µM
not listed: [8] | [9]
inactive: all other assays above

C/C=C(\C)C#N
not listed: [1] | [4]
inactive: all other assays above

Nc1c2c(nc3ccccc13)CCCC2O (stereo unspecified)
inactive: [6] | [7] | [2] | [3] | [4] | [5]

Oc1ccc(C2CNCCc3c2cc(O)c(O)c3Cl)cc1 (stereo unspecified)
inactive: [7] | [5] | Aromatase (Homo sapiens)

COc1c(N2C[C@@H]3CCCN[C@@H]3C2)c(F)cc2c(=O)c(C(=O)O)cn(C3CC3)c12
not listed: [1] | [8] | [9]
inactive: all other assays above

CCC=O
inactive: [8] | [9] | [6] | [7] | [5] | Aromatase (Homo sapiens)

CCCCNC(=O)NCCCC
not listed: [8] | [9]
inactive: all other assays above

Cc1cccc(C)c1NC(=O)C(C)N (stereo unspecified)
not listed: [1] | [8] | [9]
inactive: all other assays above

CC(C)(c1ccc(O)cc1)c1ccc(O)cc1
inactive: [9] | [7] | [4] | [5] | Aromatase (Homo sapiens)
active: [8] 61.1 µM

CCCCCCOC(=O)CCCCC(=O)OCCCCCC
not listed: [1]
inactive: all other assays above

COc1ccc(CCN(C)CCCC(C#N)(c2cc(OC)c(OC)c(OC)c2)C(C)C)cc1OC (stereo unspecified)
active: [1] 29.8 µM
inactive: [9] | [7] | Aromatase (Homo sapiens)

OC(CCN1CCCCC1)(c1ccccc1)C1CC2C=CC1C2 (stereo unspecified)
active: [8] 26.6 µM and 23.7 µM
not listed: [1] | [5]
inactive: all other assays above

CC(C)CNCC(C)C
inactive: [8] | [9] | [7] | [5] | Aromatase (Homo sapiens)

C[C@H](NC(CCc1ccccc1)C(=O)O)C(=O)N1CCC[C@H]1C(=O)O (stereo partly specified)
not listed: [1] | [7]
inactive: all other assays above

COc1nc(N)nc2c1ncn2[C@@H]1O[C@H](CO)[C@@H](O)[C@@H]1O
inactive: [9] | [7] | [5] | Aromatase (Homo sapiens)

Cc1ccc(=O)n(-c2ccccc2)c1
inactive: [1] | [6] | [7] | [2] | [5] | Aromatase (Homo sapiens)

CO/N=C(/C(=O)N[C@@H]1C(=O)N2C(C(=O)OCOC(=O)C(C)(C)C)=C(C)CS[C@H]12)c1csc(N)n1
inactive: [1] | [9] | [5] | Aromatase (Homo sapiens)

CCN(CC)CCOCCOC(=O)C1(c2ccccc2)CCCC1
inactive: [2] | [3] | [5] | Aromatase (Homo sapiens)

CC(C)(O)C(=O)c1ccccc1
not listed: [1]
inactive: all other assays above

O=C1NC(=O)[C@@]2(CCOc3ccc(F)cc32)N1
not listed: [1] | [8] | [9]
inactive: all other assays above

CC/C=C\CC/C=C/CO
inactive: [8] | [9] | [7] | [5] | Aromatase (Homo sapiens)

Nc1ccccc1S(=O)(=O)O
inactive: [8] | [9] | [7] | [5] | Aromatase (Homo sapiens)

N[C@H](C(=O)O)c1ccc(O)cc1
not listed: [8] | [9]
inactive: all other assays above

CC(C)(CC(=O)O)C(=O)O
not listed: [1]
inactive: all other assays above

O=C(CCCN1CCC(O)(c2cccc(C(F)(F)F)c2)CC1)c1ccc(F)cc1
inactive: [7] | Aromatase (Homo sapiens)

COCCc1ccc(OCC(O)CNC(C)C)cc1 (stereo unspecified)
inactive: [7] | [5] | Aromatase (Homo sapiens)

CCN(Cc1ccncc1)C(=O)C(CO)c1ccccc1 (stereo unspecified)
active: Aromatase (Homo sapiens) 29.8 µM
inactive: [8] | [9] | [7] | [5]

Cc1cccn2c(=O)c(-c3nnn[nH]3)cnc12
not listed: [1] | [8] | [9]
inactive: all other assays above

O=C1CC2CC1C1CCCC21 (stereo unspecified)
inactive: [8] | [9] | [7] | [2] | [5] | Aromatase (Homo sapiens)

CC[N+](C)(C)c1cccc(O)c1
inactive: [7] | [5] | Aromatase (Homo sapiens)

CCCCCCCCCCCC
inactive: [8] | [9] | [5] | Aromatase (Homo sapiens)

CC/C=C\CC/C=C/C(OCC)OCC
inactive: [1] | [9] | [5]

N[C@@H](C(=O)N[C@@H]1C(=O)N2C(C(=O)O)=C(Cl)CS[C@H]12)c1ccccc1
not listed: [1]
inactive: all other assays above

C=COCC1CCC(CO)CC1 (stereo unspecified)
not listed: [1] | [6] | [7]
inactive: all other assays above
